B1: GBRAPL2_106_7264 (protein)
chain: EGLEKARKLAKEALEKAKKLPEAFKKGDEEAIDELLELLDELTRLAIELGLDEVAALVADAFDNVFAASEDPETAEEDLEEAIKDLEEALKLIEKKIKEL
B2: GBRAPL2_128_7282 (protein)
chain: MKLVTIDVTVENEEEYNLAVEVFDEIIEEGSEKVADLADAAKDMLESSKENGYKENVSVADILSDEDAEELRELFEELAKKYGEEKVKKIIELTIDDLPP
B3: GBRAPL2_128_7279 (protein)
chain: MKIVEIDIDVENEEEYKLAKEVLEKIAEEGSPEVAKLADAALDLVEENEEDGFDEKFTAVDILSEEDAEELKELFEELAEKLGKEKVEKVIKLEIDDIPP
B4: GBRAPL2_128_7272 (protein)
chain: MKLVEITINIKDEESYNLAIEILDRIAEKSSPEVADLADAAKDAAEIAAENGYDEKVVVVDVLSEEEAEELKKIYEEIKKELGEEKVKSVVELEITDIEP
B5: GBRAPL2_128_7274 (protein)
chain: MKIVEIDIDIKNEEQYELALEVLDRIAANSSPAVADLADAARDLAESAKEEGFDENVSAVDVLSDEDAAELQAIYDEIAAELGEEKVNSVVKLTIDPLEP
B6: GBRAPL2_0_7263 (protein)
chain: LEKVLEEMKKLSIEEAKKLAKEYLEKLRDDPSVTPEEFLEAALKILDVLYEKVKKEKTEEALEIFEEFRDFAVELAAKVDPNIAAEVDSYAGSLIMELEE
B7: GBRAPL2_128_7283 (protein)
chain: MKLVEIDITVKNEEEYKLAKEVLKEIAEKGSPAVAKLADAALDMLESEKEEGFKDGVTVADILTEEEAEELKKLYEELAKKYGEEKVKKIIELTVDDIPP
B8: GBRAPL2_0_7260 (protein)
chain: MEEVLEKMKKLSLEEATKLAKEYLEKLRADPNVTKEEFEEAAEKLLEVLAEKAKKEKTEEALELFDEFVDYFTELAKKIDPNLAAYIASYGGSLLYEIES
B9: GBRAPL2_0_7259 (protein)
chain: LEEVLEEMKELSIEEAAELAKKYVKELVADPSVTPEQFLEAAEALLEVLAEKVKEEKTEEALEIFDEAVDYFTEEAKKIDPETAAAVATYGGSLLYEIES
B10: GBRAPL2_0_7257 (protein)
chain: MEEVLKKMKELSIEEAAKLAKEEIEKLVADPSVTVEELEEAIEKLLEVLAEKVKEEKTEEALEILDEFVDYATELAAKVDPNLAAYVASYGGSLLYELEE
B11: GBRAPL2_128_7276 (protein)
chain: KKIVSIDVDLKDEESYELALKILEEIAEKSSPKVKELAEAAKDLAEAAKEEGFGETVTAVDILSDEEVEELKKIYAEIKKKYGEEKVNSVVKIEIDELKP
B12: GBRAPL2_0_7258 (protein)
chain: LEEILKEMKTLSIEEAAELAKEEAERLVADPSVTPDEFEAAAFAMLEVLAEKVKKEKTEEALEIFDEAVDHFTALAAKIDPLTAAAVATHGGSLIYEIES
B13: GBRAPL2_128_7273 (protein)
chain: MYLVEIDIDVKDEESYNLAVEILDEIAKNSSEKVKDLAEAARDMAEIAYENGFDEKVVVVDIVSEEEAEELKKIYEEIKKKKGEEKVNSVVELEIDEVEP
B14: GBRAPL2_128_7270 (protein)
chain: MKIVELDVNVKDEESYELALEILDEIAKNSSPEVKDLAEAARDLVEEAKKRGFGENVTAVDILSDEDAEELKKIYEELKKKYGEEKVNSVLELEISDVPP
B15: GBRAPL2_128_7284 (protein)
chain: MKLVEIDITVKNEEEYELVLKVLTEIAERGSPAVAKLADAAKDMVEEEKKEGFKDGVTVADVLSDEDAAELKALYEELAEKYGKEKVNKHIKLTVDDLPP
B16: GBRAPL2_128_7271 (protein)
chain: KKIVEIDVDIKDEESYNLALEILDEISENSSPEVKKLADAAKDLVESAKEEGFGENVTAVDILSDEEAALLQKIYEEIKKKYGKEKVNSVVKLDISDVPP
B17: GBRAPL2_128_7288 (protein)
chain: MKLVTLDVDVEDEEEYELALEVLTRLAERGSPAVARLADAARDMVEEAKEEGYDEEVAVTDILSEEDAEELRALYEELAAELGAERVSRVIRLEVDDLPP
B18: GBRAPL2_106_7266 (protein)
chain: EKLEELKKLLEEALELAKKLPEAFKAGDEEAIDELLDLLDEATRLAIELGLDEVAALVADAFDNVFAASEDPETAEEDFKEAIKNLEEALKLVEEELKKL
B19: GBRAPL2_128_7280 (protein)
chain: MKLVEISVTVENEEEYELAKKVLTEIAEKGSPEVAKLADAALDLVESNKEDGFDEAVVAVDILSEEDAEELKELYEELAEKYGKEKVEKVIQVEVDDIPP
B20: GBRAPL2_106_7265 (protein)
chain: SGLEELLKLLEEALEKAKKLPEAFKKGDEEAVDELLELLDEATRLAIELGLDEVAALVAAAFDDVFAASEDPETAEEDFEEAIEDLEEAKELVEKRLEEE
B21: GBRAPL2_128_7281 (protein)
chain: MKLVTIDIDVENEEEYELVKKVLDEIIEKGSPEVADLADAAKDMLEESKKEGFKEKVSVADILSDEEAEELKKLFEELAKKYGEEKVNKHIELEIDDLPP
B22: GBRAPL2_128_7285 (protein)
chain: MKLVTIDIKVENEEEYELAKKVLDEIAEEGSPAVAKLADAARDMLESEKEEGFKDGVSVADILSDEEAEELKELYEKLAEKYGKEKVNKIIELTVDDLPP
B23: GBRAPL2_106_7267 (protein)
chain: EKLKELLKQLEELAKKIEELLKKADENDEELIDETLELLNEATRQAIEAGLDEVAALLADAFNHVFEAKENPEERKENLEEALKDVKEAIKLVKKKIKEA
B24: GBRAPL2_0_7262 (protein)
chain: MEKVLEEMEKLSIEEAAKLAKEYAEKLKADPSVSPEQFEEAVLALLEVLYKKVKKEKTEKALEIFEEAVDYFTELAAEVDPNLAAYVDSYAGSLIMELEE
B25: GBRAPL2_128_7275 (protein)
chain: MKIVEIDVDIKNEEQYNLALEILDEIAENSSPAVADLADAAKDLAESSKERGFDENVTAVDVLSEEDAEELRRIYEEIAEKLGREKVESVVRLEISDLEP
B26: GBRAPL2_128_7286 (protein)
chain: MKLVEIDIDIKNKEEYELAKAVLDDIAKNSSPKVAKLADAAKDMAEEAAKEGYKEKVTVADILTDEEAEELKKLLEELKEKYGKEKVEKVIKLTVDDLPP
B27: GBRAPL2_106_7269 (protein)
chain: EELKELLEKLKELKEKIEELLEKAEEKDEELYDETIELADEVTRLAIELGLDEVAALIADAANDIFEALENPEERKEDLEEALEDVEEAIKLVEEEIKKE
B28: GBRAPL2_0_7261 (protein)
chain: MEEVLEKMKKLSIEEAAKLAKEYLEKLRNDPSVTPEEFEEAALKILEVLAEKVKKEKTEEALEIFEELVDYATKLAAEIDPNLAAYIDSYGGSLIMELEE
B29: GBRAPL2_128_7289 (protein)
chain: MKLVTLDIDIENEEEFKLAKKVLEELAKKGSPAVADLANAALDMVEEAEKDGYNEKVSVADILSEEDAEELKKLLEELAKKYGEEKVKKIIKLEIDELPP
B30: GBRAPL2_106_7268 (protein)
chain: KKLEEILEELEEALELVEELLERAEEKDEELLDETLELLDRVTRLAIEAGLDEVAALVADAANDVFAAEEDPENRKEYLERAKEDLEEAIKLVKEKIKEA
B31: GBRAPL2_128_7287 (protein)
chain: MKLVTIDITIENEEEYELAEKVLEELARRGSPAVADLADAALDMVRSAKEDGYNENVAVTDILSPEDAAELKALLEELAKEYGEEKVNRIIKLEVDDIPP
B32: GBRAPL2_128_7278 (protein)
chain: MKLVEIDIDIKNEEEYELAKKVLKRIAEEGSPEVSKLADAALDLVEENKEEGFKYSRTVVDILSEEDAEELKELFEKLAEEYGKEKVEKVIKLEIDDIPP

The binders below were run against GABARAPL2, P60520 (assay: median log2 fold change of GCK-ALFA target abundance (FLAG IP / Myc IP barcode read proportion) (log2 ratio); each designed protein is fused to an ALFA-tag nanobody in HEK293 cells to bring the named protein to FLAG-tagged glucokinase (GCK); Myc marks an untargeted standard; higher = target protein stabilised (more abundant)). Conditions: target protein: 3xFLAG-MCP-GCK-ALFA reporter; HEK293 landing pad (RPLP).
In short: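 Sequencing of reverse-transcribed, amplified circular RNA barcodes from anti-FLAG and anti-Myc immunoprecipitates provided the readout for an ALFA-nanobody-fused binder library recombined into HEK293 landing-pad cells. Those cells were induced with 2 μg mL^−1 doxycycline, transfected with a plasmid expressing a FLAG-tagged target and a Myc-tagged standard, and lysed after 48 h. Target abundance is the per-binder median log2 ratio of FLAG to Myc barcode read proportions. Only barcodes at a proportion of ≥10^−7 in both replicates and binders with ≥3 barcodes per replicate were kept, with a 10^−6 pseudocount added before the two replicates were pooled.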

GABARAPL2, P60520, sequence (P60520 whole entry, the tested form may be a part): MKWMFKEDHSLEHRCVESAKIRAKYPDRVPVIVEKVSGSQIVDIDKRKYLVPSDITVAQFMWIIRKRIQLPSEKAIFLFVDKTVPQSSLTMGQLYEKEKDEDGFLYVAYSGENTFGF

Binder | median log2 fold change
B1 | -0.195
B2 | -0.381
B3 | -0.539
B4 | -0.21
B5 | -0.506
B6 | 0.11
B7 | -0.458
B8 | 0.248
B9 | 0.154
B10 | -0.0513
B11 | -0.258
B12 | -0.0288
B13 | -0.586
B14 | -0.268
B15 | -0.0335
B16 | -0.852

Binder | median log2 fold change
B17 | -0.203
B18 | 0.00104
B19 | -0.794
B20 | -0.285
B21 | -0.33
B22 | -0.134
B23 | 0.226
B24 | 0.203
B25 | -0.585
B26 | -0.551
B27 | -0.274
B28 | 0.0589
B29 | -0.0985
B30 | -0.012
B31 | -0.633
B32 | 0.112
